Laboratory results published in PubChem BioAssay (NCI).
Compounds without any hit were thinned out: in the full panel of roughly 79,000, 15% have a hit. Unmarked numbers belong to inactive results. Activity calls are given as the source filed them. No stated cut-off is given here; in the data, active means growth inhibition above about 70%; inactive means the rest.

Key:
[1] = NCI Yeast Anticancer Drug Screen. Data for the rad50 strain (AID 155);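 further: 0% = growth of vehicle-only cultures of the same strain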; details: S. cerevisiae rad50 strain growth inhibition, hits give high values
In short: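 Readout: growth inhibition relative to vehicle-treated cultures. Compound exposure was carried out in a genetically defined yeast strain deficient in DNA damage repair.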

[2] = NCI Yeast Anticancer Drug Screen. Data for the mec2-1 strain (AID 157); details: S. cerevisiae mec2-1 strain, hits give high values
In short: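 Strain: mec2-1 (DNA repair/cell cycle alteration). Compound exposure, then growth measured; inhibition expressed relative to vehicle.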

[3] = NCI Yeast Anticancer Drug Screen. Data for the sgs1 mgt1 strain (AID 161);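 further: 0% = growth of cultures given vehicle only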; details: S. cerevisiae sgs1 mgt1 strain, hits give high values
In short: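 Mutant yeast exposed to compound; growth scored against vehicle-only wells.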

[4] = NCI Yeast Anticancer Drug Screen. Data for the cln2 rad14 strain (AID 165);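 further: 0% = growth equal to vehicle treated cultures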; details: S. cerevisiae cln2 rad14 strain, hits give high values
In short: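 Compounds are applied to the cln2 rad14 yeast strain, and growth is then compared with that of vehicle-treated cultures to give inhibition.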

[5] = NCI Yeast Anticancer Drug Screen. Data for the bub3 strain (AID 167); details: S. cerevisiae bub3 mutant strain, hits give high values
In short: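 Readout: yeast growth inhibition, expressed relative to vehicle-only wells. The test organism is a mutant strain from a panel with lesions in DNA repair or checkpoint genes.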

[6] = NCI Yeast Anticancer Drug Screen. Data for the mlh1 rad18 strain (AID 175); details: S. cerevisiae mlh1 rad18 strain growth inhibition, hits give high values
In short: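 Read-out is yeast growth inhibition, calculated against vehicle-only controls. The compound was applied to a strain engineered with DNA damage repair alterations.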

[7] = at 5.0 µM (retest, dose inferred, filed as 0.5)
[8] = at 50.0 µM (retest, dose inferred, filed as 5.0)

SMILES | growth inhibition [1, 7] | growth inhibition [1, 8] | growth inhibition ([1]; at 50.0 µM) | growth inhibition [2, 7] | growth inhibition [2, 8] | growth inhibition ([2]; at 50.0 µM) | growth inhibition [3, 7] | growth inhibition [3, 8] | growth inhibition ([3]; at 50.0 µM) | growth inhibition [4, 7] | growth inhibition [4, 8] | growth inhibition ([4]; at 50.0 µM) | growth inhibition [5, 7] | growth inhibition [5, 8] | growth inhibition ([5]; at 50.0 µM) | growth inhibition [6, 7] | growth inhibition [6, 8] | growth inhibition ([6]; at 50.0 µM)
O=C1C=CC(=O)c2nc3ccccc3nc21 | 5% | 98% (active) | 85.3% (active) | 2% | 99% (active) | 83.2% (active) | 1% | 98% (active) | 50.6% | -1% | 99% (active) | -16.7% | -1% | 98% (active) | 90.1% (active) | 16% | 97% (active) | 91% (active)
Cc1ccc(-n2c(CSc3ccc(Cl)cc3)nnc2SCc2nc3ccccc3[nH]2)cc1 | -22% | 8% | 46.9% | -16% | -9% | 73.1% (active) | -28% | 7% | 42.7% | -4% | 5% | 70.5% (active) | 1% | -3% | 3.9% | 2% | -4% | 66.6%
O=C(C(=O)c1ccc(Cc2ccc(C(=O)C(=O)c3ccccc3)cc2)cc1)c1ccccc1 | -1% | -20% | 6.45% | 0% | -4% | 6.4% | 1% | 1% | -15.6% | 3% | -17% | 27.4% | 2% | -22% | 0.8% | 2% | -17% | 12.2%
Cc1ccc(C(=O)/C=C/c2ccccc2)cc1 | 8% | 42% | 52% | -6% | 14% | 13.7% | 1% | 38% | 36.6% | 0% | -22% | -22% | 6% | 19% | 9.3% | 2% | 24% | 82.1% (active)
COc1ccc(C2c3cc4c(cc3OC(N3CCCC3)C2C)OCO4)c(OC)c1 (configuration not stated) | -3% | 77% (active) | 94.5% (active) | -5% | 53% | 94.2% (active) | 1% | 74% (active) | 88.2% (active) | -4% | 68% | 71% (active) | -6% | 68% | 87.8% (active) | -3% | 82% (active) | 93.5% (active)
COC(CC[P+](c1ccccc1)(c1ccccc1)c1ccccc1)(C(=O)c1ccccc1)c1ccccc1 (configuration not stated) | 91% (active) | 99% (active) | 98.7% (active) | 97% (active) | 99% (active) | 99.7% (active) | 88% (active) | 99% (active) | 99.8% (active) | 90% (active) | 99% (active) | 98.8% (active) | 94% (active) | 100% (active) | 99.7% (active) | 92% (active) | 100% (active) | 99.5% (active)
CC(=O)c1c2c(cc3c1CC1(C3)Cc3cc4c(c(C(=O)O)c3C1)CCCC4)CCCC2 (configuration not stated) (tested in a mixture with another compound) | 90% (active) | 99% (active) | 77.7% (active) | 84% (active) | 99% (active) | 97% (active) | 94% (active) | 99% (active) | 97.8% (active) | 94% (active) | 99% (active) | 97.9% (active) | 82% (active) | 99% (active) | 96% (active) | 96% (active) | 99% (active) | 98% (active)
CC(C)C1=CC2=CCC3C(C)(C(=O)O)CCCC3(C)C2CC1 (configuration not stated) (tested in a mixture with another compound) | -8% | 80% (active) | 75.5% (active) | -16% | 96% (active) | 75.7% (active) | -13% | 88% (active) | 75.5% (active) | -17% | 85% (active) | 88.5% (active) | -14% | 88% (active) | 89.5% (active) | -3% | 92% (active) | 88.8% (active)
O=C(CNc1cccc([N+](=O)[O-])c1)Nn1c(-c2ccccc2)nc2ccccc2c1=O | 2% | 30% | 55.5% | -3% | 17% | 18.4% | 3% | 21% | 62.7% | 12% | 35% | 38.6% | -18% | 9% | 54.6% | 7% | 41% | 76.7% (active)
CCCCCCCCCCCCNC(=O)C[n+]1cccc(C(=O)N(C)C)c1 | -5% | 33% | 68.3% | -24% | -13% | 58% | -17% | 46% | 91.4% (active) | -15% | 13% | 24.6% | -9% | 21% | 3.35% | 7% | 44% | 53.4%
O=C1OCC/C1=C1/CCOC1 | 73% (active) | 97% (active) | 99.2% (active) | 65% | 98% (active) | 99.3% (active) | 82% (active) | 98% (active) | 50.3% | 51% | 97% (active) | 98.8% (active) | 61% | 97% (active) | 99.2% (active) | 78% (active) | 97% (active) | 99.5% (active)
CC(=O)C1(C(C)=O)C2=C(C(=O)C(Cl)=C(Cl)C2=O)N2C=CC=CC21 (configuration not stated) | 85% (active) | 95% (active) | 98.3% (active) | 81% (active) | 97% (active) | 98.5% (active) | 78% (active) | 97% (active) | 98.3% (active) | 40% | 95% (active) | 96.8% (active) | 91% (active) | 97% (active) | 98.3% (active) | 92% (active) | 96% (active) | 98.2% (active)
O=[N+]([O-])c1ccc(/C(=C\c2ccccc2)Cn2ccnc2)cc1 | 88% (active) | 94% (active) | 71.5% (active) | 59% | 85% (active) | 77% (active) | 84% (active) | 92% (active) | 71.3% (active) | 89% (active) | 91% (active) | 64.8% | 78% (active) | 94% (active) | 81.8% (active) | 80% (active) | 92% (active) | 75.5% (active)
CCCCCCCCCCN | 1% | 51% | 65.8% | -1% | 13% | 34.6% | 7% | 36% | 71% (active) | 6% | 19% | 42.2% | 7% | 30% | 47.2% | 6% | 36% | 46.8%
COC(=O)c1ccccc1C=C(c1ccc([N+](=O)[O-])cc1)c1ccc([N+](=O)[O-])cc1 | 4% | 94% (active) | 93.2% (active) | -2% | 99% (active) | 95.8% (active) | 4% | 98% (active) | 96.5% (active) | -11% | 97% (active) | 95.1% (active) | -2% | 98% (active) | 94.6% (active) | 28% | 97% (active) | 96% (active)
O=C1CN(c2cccc(Cl)c2)C(=O)CN1/N=C/c1ccc[nH]1 | 4% | -3% | 98.4% (active) | 7% | 0% | 99.2% (active) | 10% | 0% | 98.7% (active) | 2% | -3% | 97.9% (active) | 1% | -3% | 98.3% (active) | -3% | -5% | 99% (active)
Cc1c(N2CCCC2)cc2c(c1NC(=O)c1ccccc1Cl)C(C)(C)CC2(C)C | 11% | 95% (active) | 82.8% (active) | -2% | 89% (active) | 59.5% | 20% | 85% (active) | 73.2% (active) | 0% | 91% (active) | 79.3% (active) | 10% | 80% (active) | 90.7% (active) | 22% | 91% (active) | 80.2% (active)
CC1(C)CC(O)C(O)C1 (configuration not stated) | -2% | -2% | -4% | 2% | 0% | 7.25% | 0% | -1% | 12.6% | -2% | -13% | 67.5% | 2% | 11% | -1.7% | -1% | -4% | -5.6%
COc1c(OC)c(C2(O)C(=O)N(C)c3ccccc32)c(OC)c(OC)c1C1(O)C(=O)N(C)c2ccccc21 (configuration not stated) | -1% | 2% | 7.2% | -2% | 12% | 3.9% | -3% | 1% | -4.9% | -10% | -2% | -0.05% | -3% | -2% | 4.85% | -1% | 22% | 7.15%
